# In the supplement of paper PMC6555819:
# System: RARa homodimer (NR concentration 270 nM)
# Assay: PBM binding z-score (relative to random genomic background probes); higher = stronger binding; sequences stand for … in GC…GCGATTGACAGCGTAGAATGAAGG
# Summary of the method: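 Each nuclear receptor dimer, without ligand, was incubated for 1 h on custom Agilent 4×180K protein-binding microarrays. Binding was detected with antibodies against each partner (one per run), and scanned fluorescence was regression-normalized. The binding z-scores are referenced to random human genomic background probes.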
row,Sequence,PBM binding z-score
1,TCATCTAGGTAATACAGGTGAAAGTCGGCATCTA,1.29
2,CGTCCAAGGTCAGAAGGTCAGTGAAAGCGACGTG,1.32
3,CATACAGGGTCAGCTAAGCCAGAGTAGGGACGGC,0.0387
4,TATACAGGGTCAGAGGCCAGAGTACGAATGTCGA,1.13
5,GGATCGAGGGCATTCGAGTTGATAGCATGGCGAT,-0.556
6,ACTAGTTGGTCAGCTGTGGTCACACACAATTCGG,0.116
7,TCGAGTAGGTTAGGGGCACTCAGAATGGCGTCGA,-0.62
8,CCTAGAAGGCCAATCTGGGTCACTCAAGGCTTGA,0.185
9,ACTTACGAGTCAACGAGGTTATAGCACGCGTATA,-0.00172
10,TAGCCTAGGTCATGGGCTAGTATACCACGCGAAC,-0.439
11,TCTGCTAGGTCAACGATGGTCATCTAATCTGCTA,-0.306
12,TCTATTAGCTGATTAGGGCAACCGAAACAGCGGA,-0.337
13,CTCGAAAGGTGGGTTGAGGTGAGTATACGGATAA,0.749
14,CGTCCAAGGTCATAGGAAGTCAGTGAAGACAGAT,0.466
15,ATCTATAGGTAACAAGTTCAGTGAAAGAGAGGAC,1.48
16,TCGTGTAGATCAAGCAGGTTAAGAAAGCCTGAGT,0.0709
17,CCTGGGAGGACAACAGGAGGTCAGAGCTGCCAGA,1.11
18,AGAATGAGGGTATACGTAGATCAGGGAAGAAAGT,-0.0376
19,AATACAGGGTCACTAGGCTAGAGTAGGTACGAAT,1.21
20,TCGAGTAGGTTACTAATGGGGCATTCAGCTTTCT,-0.684
21,GTACCAACGTGAATAGGTCGTTGATGAGTAGGCG,-0.122
22,CCTACTGGGCCATCAGGTTATTGATATCAACGTT,0.0589
